Screening results as filed in PubChem BioAssay.
In the library only some 4% were active in any assay of this set; here they are far more common.
HIF-2a block: inhibitors of HIF-2a; inhibition, % at 18.8 µM; 0.72% of 360,000 active; 786-0 RCC cells HIF-2a reporter, luciferase luminescence, overnight;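 active = inhibition of the luminescence signal of 40% or more relative to plate controls, in a single-dose primary screen at 18.75 µM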
Peg3 prom inh: inhibitors of Peg3 promoter; inhibition, % at 20 µM; HeLa PEG-Prom luciferase reporter, luminescence, overnight; AID 588405; 1.7% of 360,000 active;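 active = inhibition of at least 50% at 20 µM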
TROY signal inh: inhibitors of TROY-dependent NF-kB signaling; Q293 LMP1-TROYcd NF-kB luciferase reporter, 4 h; inhibition, % at 10 µM; 0.98% of 360,000 active; AID 1347056;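 active = compounds whose plate-normalised and pattern-corrected inhibition of the luciferase reporter signal at the single screening dose is 50% or more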
KKLEB cytotox: reduces viability of KKLEB cystic fibrosis airway cells; KKLEB CF airway cells viability, ATPlite luminescence, overnight; stronger effect = lower value; cells stimulated with P. aeruginosa culture filtrate; activity change (cytotoxicity), % at 5 µM; 0.36% of 360,000 active; AID 602141;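 active = corrected activity change at or below -50% at 5 µM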
CF NFkB block: blocks PAF-induced NF-kB reporter in cystic fibrosis cells. inhibition, % at 5 µM. KKLEB NF-kB-GFP reporter, GFP fluorescence overnight. 0.86% of 360,000 active;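 active = at least 50% inhibition at 5 µM, scaled per plate between neutral and stimulator controls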;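 also: PAF is a Pseudomonas aeruginosa culture filtrate used as stimulus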
TWEAK-Fn14 inh: TWEAK-Fn14 signaling inhibition; TWEAK-stimulated Fn14 reporter cells, luciferase luminescence, 8 h; inhibition, % at 10 µM; 2% of 360,000 active; AID 1159606; in the data active = inhibition above about 50%
Numbers stand for hits; – = inactive; · = no result shown.

SMILES | HIF-2a block | Peg3 prom inh | TROY signal inh | KKLEB cytotox | CF NFkB block | TWEAK-Fn14 inh
O=[N+]([O-])c1ccc(O)c(/C=N/Nc2ccc(Cl)nn2)c1 | – | – | – | -81.2 | 62.2 | –
Nc1c(C(=O)NCc2ccco2)c2nc3ccccc3nc2n1CCc1ccc(F)cc1 | – | – | 64 | – | – | –
Cc1cc(C(F)(F)F)nn1CC(=O)N1CCCCC1C (configuration not stated) | – | – | · | – | – | 82.7
N/C(=N\OC(=O)/C=C/c1ccccc1)c1ccccn1 | – | – | – | – | – | 56.0
CC1C(=O)C(C)C(c2ccc(Br)cc2)NC1c1ccc(Br)cc1 (configuration not stated) | – | – | – | – | – | –
O=C(NCc1cccc(Cl)c1)c1cccc2c(-c3cccnc3)coc12 | – | – | 55.8 | – | – | 90.0
Clc1ccc(-c2csc(NNC3=NCCCCC3)n2)cc1 | – | – | – | – | – | –
Cc1c(C(=O)Nc2ccc(S(=O)(=O)N(C)C3CCN(C)CC3)cc2)oc2ccccc12 | – | 89.3 | – | – | – | –
CCOC(=O)c1ccc(-c2ccc(/C=N/NC(=O)CN(c3ccccc3Cl)S(C)(=O)=O)o2)cc1 | – | – | – | – | – | 71
CO/N=C/c1ccc(Oc2ccc([N+](=O)[O-])cc2[N+](=O)[O-])c(OC)c1 | – | – | – | – | – | –
Cc1nc2ccccn2c1-c1ccnn1S(=O)(=O)c1ccc(F)cc1 | – | – | – | – | – | 52
O=Cc1cn(-c2ccccc2)nc1-c1ccc(F)cc1 | – | – | – | – | – | –
O=C(NCCO)c1cccc(Nc2nc(-c3ccccc3)c3cc(Cl)ccc3n2)c1 | – | – | – | – | – | 51
CC(C)NC(=O)CC1C(=O)N(Cc2ccccc2)C(C)c2nc3ccccc3n21 (configuration not stated) | – | – | – | – | – | –
Cn1c(C(=O)O)c(CC(=O)Nc2ccc3c(c2)OCCO3)c2ccccc21 | – | – | 77 | – | – | 92
CC(C)CC(N)c1csc(NC(=O)Nc2ccccc2-c2ccccc2)n1 (configuration not stated) | – | 104 | – | – | – | –
Cc1c(C)c2ccc(OCC(=O)Nc3ccccn3)cc2oc1=O | – | – | – | – | – | 82
Nc1nonc1-n1nnc(C(=O)N/N=C/c2cccs2)c1CSc1ccccc1 | – | – | – | – | – | –
CCN(C[C@H]1N[C@@](CC)(C(=O)OC)[C@H]2C(=O)N(C)C(=O)[C@@H]12)S(=O)(=O)c1ccc(C(C)(C)C)cc1 | – | – | – | – | – | 54
CSCCOC(=O)C1=C(C)NC(=O)NC1c1ccc2c(c1)OCO2 (configuration not stated) | – | – | – | – | – | –
CC(C)(C)NC(=O)C(c1ccncc1)N(Cc1cccs1)C(=O)Cn1nnc(-c2cccs2)n1 (configuration not stated) | – | 63 | – | – | – | –
CCOc1ccc(C(Nc2cccnc2)c2cc(Cl)c3cccnc3c2O)cc1 (configuration not stated) | – | – | – | – | – | –
CCOc1cc(/C=N/NC(=O)c2ccc(=O)n(C)c2)ccc1O | – | – | – | – | – | –
COc1cc(-c2nc(-c3ccccc3)c(-c3cccs3)[nH]2)cc(OC)c1OC | – | – | – | – | – | 66
O=S(=O)(Nc1nc2ccccc2nc1Nc1ccc2c(c1)OCO2)c1ccc(F)cc1 | – | – | 58 | – | – | 61
SMILES | HIF-2a block | Peg3 prom inh | TROY signal inh | KKLEB cytotox | CF NFkB block | TWEAK-Fn14 inh
COc1cc(C2C3=C(COC3=O)OC(C)(C)Oc3cc4c(cc32)OCO4)cc(OC)c1OC (configuration not stated) | – | – | – | – | 64 | –
N#C/C(=C\c1cccs1)C(=O)Nc1nccs1 | – | – | – | – | – | 53
COc1cccc(C(=O)CC(=O)C(=O)Nc2ccc(C)cc2Cl)c1 | – | – | – | – | – | 91.2
CCCCOc1ccc(Br)cc1/C(C)=N/NC1=NCCN1 | – | – | – | – | – | 50.6
COc1ccc(OCCN(C)Cc2ccccc2)cc1 | – | – | – | – | – | –
CCCN1CCc2c(sc(NC(=O)c3ccc(S(=O)(=O)N(C)c4ccccc4)cc3)c2C(N)=O)C1 | – | – | – | – | – | –
O=C(O)c1cccc(Nc2nc3ccccc3nc2NS(=O)(=O)c2ccc(F)cc2)c1 | – | – | – | – | – | –
C/C(=N\NC(N)=O)C1CC(CC(C)C)C(=O)O1 (configuration not stated) | – | – | – | – | – | –
CC(NC(=O)CCNS(=O)(=O)c1cccc2nsnc12)c1ccccc1 (configuration not stated) | – | – | – | – | – | 54
